Experimental data taken from PubChem BioAssay (EPA / NIEHS).
Calls of active or inactive are those of the source. The calls were made as follows: active = hit-call score of the fitted dose curve at least 0.9, where 1 is the maximum; inactive = score below 0.9.

Assays:
[1] = IUF_NPC2c_oligodendrocyte_migration_120hr: Leibniz Research Institute for Environmental Medicine (IUF) 120-hour Neural Progenitor Cell Migration Assay for Oligodendrocyte Migration (NPC2c) (AID 2284297);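 also: O4-positive oligodendrocyte migration distance divided by radial glia migration distance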
Procedure, shortened: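 Exposure runs 5 days from differentiation onset at 37C, seven concentrations plus solvent control, DMSO at most 0.1%, applied to primary hNPC spheres on laminin. After fixation, O4 immunostaining gives oligodendrocyte distance from the sphere core, relative to radial glia migration.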

[2] = IUF_NPC2a_radial_glia_migration_120hr: Leibniz Research Institute for Environmental Medicine (IUF) 120-hour Neural Progenitor Cell Migration Assay for Radial Glia Migration (NPC2a) (AID 2284298)
Procedure, shortened: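 Migration distance in um, sphere core edge to migration-area edge, derived by nuclei-density algorithm from Hoechst images after 120 h compound exposure. Primary hNPC spheres differentiated on poly-D-lysine/laminin in N2 medium, 37C; medium half-replaced day 3.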

[3] = IUF_NPC2a_radial_glia_migration_72hr: Leibniz Research Institute for Environmental Medicine (IUF) 72-hour Neural Progenitor Cell Migration Assay for Radial Glia Migration (NPC2a) (AID 2284299)
Procedure, shortened: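 Readout: mean of four manual brightfield measurements of radial glia migration distance (um) at 72 h. hNPC spheres (0.3 mm) exposed to 7 compound concentrations plus solvent control on PDL/laminin, 37C, 5% CO2; activity fitted relative to DMSO.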

[4] = IUF_NPC2b_neuronal_migration_120hr: Leibniz Research Institute for Environmental Medicine (IUF) 120-hour Neural Progenitor Cell Migration Assay for Neuron Migration (NPC2b) (AID 2284300)
Procedure, shortened: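 TUBB3-positive neurons are imaged after 120 h of differentiation, and their mean distance from the sphere edge is normalised to radial glia migration. Single 0.3 mm fetal hNPC spheres on poly-D-lysine/laminin received 7 compound concentrations, ≤0.1% DMSO, refreshed at day 3.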

[5] = IUF_NPC3_neuronal_differentiation_120hr: Leibniz Research Institute for Environmental Medicine (IUF) 120-hour Neuronal Differentiation Assay (NPC3) (AID 2284301)
Procedure, shortened: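 Value is percent TUBB3-positive neurons among Hoechst-stained nuclei in the migration area, scored by trained CNN after 120 h differentiation. Primary hNPC spheres on poly-D-lysine/laminin, N2 medium, continuous dosing from day 0, half-refeed day 3; DMSO reference.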

[6] = IUF_NPC4_neurite_length_120hr: Leibniz Research Institute for Environmental Medicine (IUF) 120-hour Neuronal Morphology Assay for Neurite Length (NPC4) (AID 2284302)
Procedure, shortened: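 Neurite length, the mean in um across TUBB3-stained neurons, is derived by skeletonization of high-content images after 120 h differentiation. Compound exposure, 7 concentrations plus solvent control, ran from plating of hNPC spheres on poly-D-lysine/laminin, with medium half-replaced on day 3.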

[7] = read-out: Interleukin-8 (IL8), CXCL8 (gene 3576); experiment: BSK_MyoF_IL8: BioMAP Diversity Plus: MyoF Assay for Interleukin-8 (IL8) Biomarker Activity (AID 2284261); details: primary human lung fibroblasts
Procedure, shortened: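 IL-8 quantified by ELISA after 24 h compound exposure of primary human lung fibroblasts. SRB staining of parallel cultures flagged cytotoxicity; DMSO served as baseline.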

Decorin, DCN (gene 1634) = experiment: BSK_MyoF_Decorin: BioMAP Diversity Plus: MyoF Assay for Decorin Biomarker Activity (AID 2284265); details: primary human lung fibroblasts
Procedure, shortened: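 Decorin protein was quantified by ELISA 24 h after chemical addition to primary human lung fibroblasts and analysed as increase over DMSO. Cytotoxicity was tracked in parallel cultures by SRB total-protein staining read at 560 nm.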

[8] = BSK_MyoF_SRB: Viability Assessment in the BioMAP Diversity Plus: MyoF Assay (AID 2284267); details: primary human lung fibroblasts;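 also: total protein by SRB absorbance in parallel cultures as cytotoxicity measure; cells assessed 24 h after compound addition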
Procedure: BSK_MyoF is a cell-based, multiplexed-readout assay that uses lung fibroblasts, […], with measurements taken at 24 hours after chemical dosing in a microplate: 96-well plate.BSK_MyoF_SRB is an assay component measured in the BSK_MyoF assay. It measures 0.1% sulforhodamine related to cell death using Sulforhodamine staining technology.Data from the assay component BSK_MyoF_SRB was analyzed at the endpoint, BSK_MyoF_SRB, in the positive analysis fitting direction relative to DMSO as the negative control and baseline of activity. Using a type of viability reporter, gain or loss-of-signal activity can be used to understand protein changes. […]
(§1) The levels of cell surface (or secreted, indicated by the prefix "s") biomarker endpoints were measured by ELISA. Overt cytotoxicity to cells in confluent adherent cultures (all systems other than the BT system) was assessed by measuring total protein levels using sulforhodamine B (SRB) staining in parallel cultures at the time of biomarker measurements, indicated as SRB endpoints. For proliferation assays for adherent cell types, individual cell types are cultured at sub-confluence and relative cell numbers quantified by SRB staining at time points optimized for each system (48 h: 3C and CASM3C systems; 72 h: BT and HDF3CGF systems; 96 h: SAg system). […] Plates were read after 6 h.

[9] = read-out: TIMP metallopeptidase inhibitor 1 (TIMP1), TIMP1 (gene 7076); experiment: BSK_MyoF_TIMP1: BioMAP Diversity Plus: MyoF Assay for TIMP metallopeptidase inhibitor 1 (TIMP1) Biomarker Activity (AID 2284269); details: primary human lung fibroblasts
Procedure: BSK_MyoF is a cell-based, multiplexed-readout assay that uses lung fibroblasts, […], with measurements taken at 24 hours after chemical dosing in a microplate: 96-well plate.BSK_MyoF_TIMP1 is an assay component measured in the BSK_MyoF assay. It measures TIMP-1 antibody related to regulation of gene expression using ELISA technology.Data from the assay component BSK_MyoF_TIMP1 was analyzed at the endpoint, BSK_MyoF_TIMP1, in the positive analysis fitting direction relative to DMSO as the negative control and baseline of activity. Using a type of binding reporter, gain or loss-of-signal activity can be used to understand protein changes. […]
as §1

Measured: AC50

COC(=O)N(C(=O)N1CO[C@@]2(C(=O)OC)Cc3cc(Cl)ccc3C2=N1)c1ccc(OC(F)(F)F)cc1
inactive: [1] | [2] | [3] | [4] | [5] | [6]

N#CN=C1SCCN1Cc1ccc(Cl)nc1
inactive: [1] | [2] | [3] | [4] | [5] | [6]

CO/N=C(/C1=NOCCO1)c1ccccc1Oc1ncnc(Oc2ccccc2Cl)c1F
inactive: [1] | [2] | [3] | [4] | [5] | [6]

COCC(C)N(C(=O)CCl)c1c(C)csc1C (stereo not given)
inactive: Decorin, DCN (gene 1634) | [8] | [9]
active: [7] 10.3 µM

C=C(C)CN(CC)c1c([N+](=O)[O-])cc(C(F)(F)F)cc1[N+](=O)[O-]
inactive: [1] | [2] | [3] | [4] | [5] | [6]

CC1(C)C(C=C(Cl)Cl)C1C(=O)OC(C#N)c1cccc(Oc2ccccc2)c1 (stereo not given)
inactive: [1] | [2] | [3] | [4] | [5] | [6]

CC(C)(C)C(=O)C(Oc1ccc(Cl)cc1)n1cncn1 (stereo not given)
inactive: [1] | [2] | [3] | [4] | [5] | [6]

CS(=O)(=O)c1ccc(C(=O)C2C(=O)CCCC2=O)c([N+](=O)[O-])c1
active: [6] 0.203 µM
inactive: [1] | [2] | [3] | [4] | [5]

CCSC(=O)N1CCCCCC1
active: [3] 8.49 µM | [6] 0.143 µM
inactive: [1] | [2] | [4] | [5]

CCNC(=O)NC(=O)C(C#N)=NOC
active: [5] 0.318 µM
inactive: [1] | [2] | [3] | [4] | [6]

CCOP(=O)(OCC)Oc1nc(Cl)c(Cl)cc1Cl
inactive: [1] | [2] | [3] | [4] | [5] | [6]

CS(=O)(=O)c1cc(C(F)(F)F)ccc1C(=O)c1cnoc1C1CC1
inactive: [1] | [2] | [3] | [4] | [5] | [6]

CN/C(=N\[N+](=O)[O-])NCc1cnc(Cl)s1
active: [6] 10 µM
inactive: [1] | [2] | [3] | [4] | [5]

CNC(=O)Oc1cccc2ccccc12
active: [6] 10 µM
inactive: [1] | [2] | [3] | [4] | [5]

O=C(Nc1ccccc1-c1ccc(Cl)cc1)c1cccnc1Cl
inactive: [1] | [2] | [3] | [4] | [5] | [6]

COP(=S)(OC)SCn1nnc2ccccc2c1=O
inactive: [1] | [3] | [4] | [5] | [6]
active: [2] 13.7 µM

Cc1c(COC(=O)[C@@H]2[C@H](/C=C(\Cl)C(F)(F)F)C2(C)C)cccc1-c1ccccc1
inactive: [1] | [2] | [3] | [4] | [5] | [6]
